Data reported in PubChem BioAssay (EPA / NIEHS).
Records with an inconclusive call do not appear. Calls of active or inactive are those of the source. Rule for the calls, unless noted: active = hit-call score of the fitted dose curve at least 0.9, where 1 is the maximum; inconclusive = response in the unintended direction; inactive = score below 0.9.

Key:
[1] = Tanguay_ZF_120hpf_SWIM_legacy: (Legacy) Oregon State University Tanguay Lab 120 Hour Post-fertilization zebrafish Assay for Swim Bladder Malformation (AID 2283654);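 note: swim bladder malformation in each larva scored yes or no under brightfield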
Summary of the method: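 Embryos lacking chorions were exposed individually and statically to test chemical from 6 to 120 hpf at 28C, with 0.64% DMSO as vehicle. At 120 hpf, swim bladder malformation was recorded as present or absent by brightfield microscopy.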

[2] = Tanguay_ZF_120hpf_TRUN_legacy: (Legacy) Oregon State University Tanguay Lab 120 Hour Post-fertilization zebrafish Assay for Truncated Body (AID 2283655)
Summary of the method: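 Truncated body is recorded as a binary endpoint at 120 hpf by brightfield imaging of wild-type 5D larvae. Exposure runs statically from 6 hpf at 28C with 0.64% DMSO; embryos dying earlier are not scored.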

[3] = read-out: ABC Transporter (ABCB1), ABCB1 (gene 5243); assay: CLD_ABCB1_6hr: CellzDirect (CLD) Gene Expression Assay for ABC Transporter (ABCB1) at 6 hours (AID 2283659);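 note: hits raise ABCB1 transcript above the DMSO vehicle baseline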
Summary of the method: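 Primary human hepatocytes (two donor preparations) dosed daily for two days with chemicals at multiple concentrations, 0.2% DMSO vehicle; harvested 6 h post-dose. ABCB1 mRNA induction quantified by qNPA chemiluminescence; gain-of-signal fitted versus DMSO.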

[4] = read-out: Broad substrate specificity ATP-binding cassette transporter ABCG2 (Homo sapiens) (UniProt Q9UNQ0); assay: CLD_ABCG2_6hr: CellzDirect (CLD) Gene Expression Assay for ABC Transporter (ABCG2) at 6 hours (AID 2283660)
Summary of the method: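 Primary human hepatocytes dosed daily with chemicals at multiple concentrations (0.2% DMSO vehicle), harvested 6 h after dosing. ABCG2 mRNA induction read by quantitative nuclease protection assay (qNPA) chemiluminescence; gain of signal fitted against DMSO baseline.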

[5] = read-out: xenobiotic metabolism (CYP1A1), CYP1A1 (gene 1543); assay: CLD_CYP1A1_6hr: CellzDirect (CLD) Gene Expression Assay for xenobiotic metabolism (CYP1A1) at 6 hours (AID 2283661);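 for AC50: potency for transcript induction above DMSO vehicle baseline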
Summary of the method: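 Primary human hepatocytes from two donors, compound versus 0.2% DMSO vehicle. CYP1A1 mRNA measured 6 h after dosing by quantitative nuclease protection assay with chemiluminescent read-out; induction fitted relative to DMSO, cytotoxicity flagged by microscopy.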

[6] = test system: Thyroperoxidase (TPO), gene 54314; assay: CCTE_Simmons_AUR_rTPO: CCTE's Amplex UltraRed Assay for Thyroperoxidase (TPO) Inhibition, Simmons Lab (AID 2283662);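 note: potency for loss of signal meaning inhibition of peroxidase activity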
Summary of the method: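 Endpoint is decreased Amplex UltraRed fluorescence after a 30-min, 37C reaction of rat thyroid microsomes with 300 uM H2O2. Eight test concentrations (5 nM–87.5 uM final) in 0.5% DMSO, three biological replicates each.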

[7] = read-out: xenobiotic metabolism (CYP1A2), CYP1A2 (gene 1544); assay: CLD_CYP1A2_6hr: CellzDirect (CLD) Gene Expression Assay for xenobiotic metabolism (CYP1A2) at 6 hours (AID 2283663);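 for AC50: potency is for induction meaning a rise in mRNA above DMSO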
Summary of the method: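 Primary human hepatocytes from two donor preparations, dosed daily with multiple concentrations in 0.2% DMSO and harvested at 6 h. CYP1A2 mRNA induction measured by chemiluminescent qNPA, gain of signal fitted against DMSO; cytotoxicity flagged morphologically.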

[8] = read-out: xenobiotic metabolism (CYP2C9), CYP2C9 (gene 1559); assay: CLD_CYP2C9_6hr: CellzDirect (CLD) Gene Expression Assay for xenobiotic metabolism (CYP2C9) at 6 hours (AID 2283664)
Summary of the method: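 Primary human hepatocytes dosed daily with test chemicals at multiple concentrations; harvested at 6 h. CYP2C9 mRNA induction measured by qNPA chemiluminescence. Gain of signal fitted against 0.2% DMSO vehicle; cytotoxicity annotated from phase-contrast morphology.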

[9] = CCTE_Simmons_CellTiterGLO_HEK293T: Viability Assessment in CCTE's Assays for Thyroperoxidase (TPO) Inhibition, Simmons Lab (AID 2283665);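 for AC50: cells exposed to compound for 24 h before readout; actives reduce ATP signal below DMSO vehicle meaning cytotoxicity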
Summary of the method: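 HEK293T cells in DMEM with 1% FBS, dosed 24 h at 37C with 8 concentrations, 5 nM–87.5 uM final, 0.5% DMSO. ATP measured by CellTiter Glo luminescence; loss of signal vs DMSO, three biological replicates.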

[10] = read-out: alkyl and aryl transferase (GSTA2), GSTA2 (gene 2939); assay: CLD_GSTA2_6hr: CellzDirect (CLD) Gene Expression Assay for alkyl and aryl transferase (GSTA2) at 6 hours (AID 2283666)
Summary of the method: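 Primary human hepatocytes from two donor preparations were dosed daily with fresh compound at multiple concentrations, 0.2% DMSO vehicle. GSTA2 mRNA was measured at 6 hours by qNPA chemiluminescence; induction fitted relative to DMSO, with cytotoxicity flagged morphologically.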

[11] = Tanguay_ZF_120hpf_TR_legacy: (Legacy) Oregon State University Tanguay Lab 120 Hour Post-fertilization zebrafish Assay for Touch Response (AID 2283667)
Summary of the method: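 5D WT embryos; static exposure to 120 hpf, 28C, sealed/dark; DMSO 0.64% v/v final. TR scored present/absent; dead embryos excluded. Pos ctrl 5uM trimethyltin chloride.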

[12] = read-out: sulfotransferase (SULT2A), SULT2A1 (gene 6822); assay: CLD_SULT2A_6hr: CellzDirect (CLD) Gene Expression Assay for sulfotransferase (SULT2A) at 6 hours (AID 2283669);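 note: hits raise transcript level above the DMSO vehicle baseline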
Summary of the method: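 Primary human hepatocytes from two donor preparations were dosed daily with chemicals or 0.2% DMSO and harvested at 6 h. Transcript induction read by qNPA chemiluminescence, fitted for gain of signal relative to DMSO; morphology-based cytotoxicity annotated.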

[13] = read-out: xenobiotic metabolism (CYP1A1), CYP1A1 (gene 1543); assay: CLD_CYP1A1_24hr: CellzDirect (CLD) Gene Expression Assay for xenobiotic metabolism (CYP1A1) at 24 hours (AID 2283673);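 note: CYP1A1 mRNA level by quantitative nuclease protection with chemiluminescence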
Summary of the method: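 Primary human hepatocytes dosed daily with fresh solutions in 0.2% DMSO vehicle. mRNA measured at 24 h by quantitative nuclease protection assay with chemiluminescence; gain-of-signal fit versus DMSO, with morphology-based cytotoxicity flags.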

[14] = read-out: ABC Transporter (ABCB11), ABCB11 (gene 8647); assay: CLD_ABCB11_24hr: CellzDirect (CLD) Gene Expression Assay for ABC Transporter (ABCB11) at 24 hours (AID 2283674; active = hit-call score of the fitted dose curve at least 0.9, where 1 is the maximum; inactive = score below 0.9)
Summary of the method: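 Primary human hepatocytes were dosed daily for two days, with 0.2% DMSO vehicle. ABCB11 mRNA induction was measured at 24 hours by quantitative nuclease protection assay with chemiluminescence. Gain of signal was fitted relative to DMSO.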

[15] = read-out: solute carrier (SLC22A6), SLC22A6 (gene 9356); assay: LTEA_HepaRG_SLC22A6: Life Technologies and Expression Analysis (LTEA) Assay for solute carrier (SLC22A6) using HepaRG (AID 2283653; active = hit-call score of the fitted dose curve at least 0.9, where 1 is the maximum; inactive = score below 0.9); settings: mRNA level, 48 h; actives raise or lower the signal
Summary of the method: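 Read-out is SLC22A6 transcript level by qRT-PCR, normalised to three housekeeping genes and fitted for gain or loss relative to 0.5% DMSO vehicle. Human HepaRG cells received chemicals at up to 100 uM for 48 h.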

[16] = read-out: solute carrier (SLC10A1), SLC10A1 (gene 6554); assay: LTEA_HepaRG_SLC10A1: Life Technologies and Expression Analysis (LTEA) Assay for solute carrier (SLC10A1) using HepaRG (AID 2283657; active = hit-call score of the fitted dose curve at least 0.9, where 1 is the maximum; inactive = score below 0.9); settings: mRNA level, 48 h; actives raise or lower the signal
Summary of the method: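 Transcript levels were measured by qRT-PCR after human HepaRG cells received test chemical for 48 hours, up to 100 uM in half-log dilutions. Values come from bidirectional concentration-response fitting relative to 0.5% DMSO vehicle.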

[17] = read-out: matrix metalloproteinase-1 (MMP1), MMP1 (gene 4312); assay: LTEA_HepaRG_MMP1: Life Technologies and Expression Analysis (LTEA) Assay for matrix metalloproteinase-1 (MMP1) using HepaRG (AID 2283658; active = hit-call score of the fitted dose curve at least 0.9, where 1 is the maximum; inactive = score below 0.9); settings: mRNA level, 48 h; actives raise or lower the signal
Summary of the method: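 HepaRG, ~100,000 cells/well, 48 h pre-culture; serum-free induction medium; test chemical 8 conc (max 100 uM, half-log), duplicate, 48 h; 0.5% DMSO; qRT-PCR MMP1, housekeeping-normalized; gain/loss fit vs DMSO.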

[18] = read-out: Cytochrome P450 (CYP24A1_1), CYP24A1 (gene 1591); assay: LTEA_HepaRG_CYP24A1_1: Life Technologies and Expression Analysis (LTEA) Assay for Cytochrome P450 (CYP24A1_1) using HepaRG (AID 2283671; active = hit-call score of the fitted dose curve at least 0.9, where 1 is the maximum; inactive = score below 0.9); settings: mRNA level, 48 h; actives raise or lower the signal
Summary of the method: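 In this test, gene induction or suppression of CYP24A1 in human HepaRG liver cells is measured by qRT-PCR after 48 h chemical treatment (eight concentrations, maximum 100 uM). Values are fitted bidirectionally relative to DMSO.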

[19] = read-out: glucuronosyltransferase (UGT1A1), UGT1A1 (gene 54658); assay: CLD_UGT1A1_6hr: CellzDirect (CLD) Gene Expression Assay for glucuronosyltransferase (UGT1A1) at 6 hours (AID 2283672)
Summary of the method: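 Primary human hepatocytes from two donor preparations, dosed with fresh solutions in 0.2% DMSO, harvested at 6 h. UGT1A1 mRNA measured by qNPA chemiluminescence; induction fitted upward versus DMSO.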

[20] = Tanguay_ZF_120hpf_NC_legacy: (Legacy) Oregon State University Tanguay Lab 120 Hour Post-fertilization zebrafish Assay for Notochord and Tail Malformation (AID 2283656)
Summary of the method: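 Dechorionated Tropical 5D wild-type zebrafish embryos, one per well from 6 hpf, statically exposed to 120 hpf at 28C in 0.64% DMSO final. Notochord distortion scored present/absent by brightfield; dead embryos excluded.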

Measured: AC50

Chain of Broad substrate specificity ATP-binding cassette transporter ABCG2 (Homo sapiens) (Q9UNQ0 whole entry, looked up): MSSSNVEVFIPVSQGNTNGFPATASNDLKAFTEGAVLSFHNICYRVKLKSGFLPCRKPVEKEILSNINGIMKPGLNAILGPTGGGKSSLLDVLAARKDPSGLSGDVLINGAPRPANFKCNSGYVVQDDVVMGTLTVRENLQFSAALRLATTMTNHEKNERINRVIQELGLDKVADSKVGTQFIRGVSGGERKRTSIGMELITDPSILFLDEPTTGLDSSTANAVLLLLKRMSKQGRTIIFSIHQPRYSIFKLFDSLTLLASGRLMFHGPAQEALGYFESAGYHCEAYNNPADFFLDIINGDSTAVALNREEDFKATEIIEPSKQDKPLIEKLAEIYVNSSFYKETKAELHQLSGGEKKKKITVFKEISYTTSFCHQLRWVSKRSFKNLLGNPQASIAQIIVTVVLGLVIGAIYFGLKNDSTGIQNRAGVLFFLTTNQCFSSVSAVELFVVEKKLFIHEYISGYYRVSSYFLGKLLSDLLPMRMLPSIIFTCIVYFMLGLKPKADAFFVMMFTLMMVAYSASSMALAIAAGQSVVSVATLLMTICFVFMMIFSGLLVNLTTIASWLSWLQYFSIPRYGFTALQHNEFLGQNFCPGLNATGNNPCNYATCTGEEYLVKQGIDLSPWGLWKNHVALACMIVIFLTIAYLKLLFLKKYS

CCOP(=O)(OCC)Oc1nc(Cl)c(Cl)cc1Cl
active: [5] 3.92 µM | [6] 29 µM | [7] 5.84 µM | [9] 81.5 µM
not listed: [15] | [16] | [17] | [18] | [19] | [20]
inactive: all other assays above

CC(C)N1C(=O)N(c2ccccc2)CSC1=NC(C)(C)C
inactive: [1] | [2] | [3] | [4] | [7] | [8] | [10] | [11] | [14]

CN=C=S
not listed: [6] | [7] | [9] | [12] | [14] | [20]
inactive: all other assays above

CC(C)Nc1nc(Cl)nc(NC(C)C)n1
active: [5] 4.73 µM | [7] 0.163 µM | [13] 11.4 µM
inactive: [1] | [2] | [20] | [3] | [4] | [11]

CCCN(CC)CC1COC2(CCC(C(C)(C)C)CC2)O1 (centres undefined)
active: [13] 0.376 µM
inactive: [1] | [2] | [3] | [4] | [5] | [7] | [10]

COP(=O)(OC)O/C(C)=C/C(=O)N(C)C
not listed: [6] | [9] | [12] | [15] | [16] | [17] | [18] | [20]
inactive: all other assays above

CCCCC(C#N)(Cn1cncn1)c1ccc(Cl)cc1 (centres undefined)
active: [2] 48 µM | [16] 83.9 µM | [5] 3.97 µM | [11] 50.7 µM | [13] 35.3 µM
not listed: [4] | [6] | [9] | [10] | [14] | [20]
inactive: all other assays above

O=P(O)(O)CCCl
active: [6] 18.2 µM
inactive: [1] | [2] | [7] | [9] | [10] | [11] | [14]

CSC(=O)c1c(C(F)F)nc(C(F)(F)F)c(C(=O)SC)c1CC(C)C
active: [13] 4.78 µM
inactive: [1] | [2] | [7] | [8] | [10] | [11]

CC(C)NC(=O)N1CC(=O)N(c2cc(Cl)cc(Cl)c2)C1=O
active: [5] 8.11 µM | [7] 20 µM | [13] 20 µM
inactive: [1] | [3] | [4] | [11] | [19] | [14]
